# Assay results published in PubChem BioAssay AID1159580 (chemical genetic matrix, 2015).
# Values joined by “and” are separate entries in the source; they are usually repeats but may differ in a detail not shown here. Equal values may be shown once. Hit rate of the full screen: of about 5,500 compounds, about 2,000 (36%) were called active. Inconclusive results (about 18%) are left out. Some of the results follow. A number with no mark means an inactive call. Rule as the data show it: active = normalized growth mostly below about 0.91 (no sharp cut-off); inconclusive = no clear call, values can overlap the other calls; inactive = mostly above about 0.92.
# Assay: chemical genetic growth profiling, strain panel (AID 1159580);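 also: tested at 20 µM; growth read once vehicle control cultures reached saturation at 30 °C; 1 = growth at the plate median or of vehicle wells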
# Conditions: S. cerevisiae deletion strains, growth OD
structure (smiles),measurement,setting,value
CS(=O)(=O)OCCCCOS(C)(=O)=O,normalized growth,"locus YAL013W, strain DEP1, stronger effect = lower value",0.954
same,normalized growth,"locus YAL021C, strain ccr4, stronger effect = lower value",0.999
same,normalized growth,"locus YAL026C, strain drs2, stronger effect = lower value",1.02
same,normalized growth,"locus YAL030W, strain snc1, stronger effect = lower value",1.03
same,normalized growth,"locus YBL061C, strain skt5, stronger effect = lower value",1.01
same,normalized growth,"locus YBR009C, strain hhf1, stronger effect = lower value",1.11 [resistant] (active)
same,normalized growth,"locus YBR021W, strain FUR4, stronger effect = lower value",1.01
same,normalized growth,"locus YBR023C, strain chs3, stronger effect = lower value",1.01
same,normalized growth,"locus YBR171W, strain sec66, stronger effect = lower value",1.03
same,normalized growth,"locus YBR229C, strain ROT2, stronger effect = lower value",0.994
same,normalized growth,"locus YBR231C, strain swc5, stronger effect = lower value",0.993
same,normalized growth,"locus YBR279W, strain paf1, stronger effect = lower value",1.01
same,normalized growth,"locus YCL011C, strain gbp2, stronger effect = lower value",1.04
same,normalized growth,"locus YCL016C, strain dcc1, stronger effect = lower value",1.05
same,normalized growth,"locus YCL029C, strain bik1, stronger effect = lower value",0.956
same,normalized growth,"locus YCL069W, strain vba3, stronger effect = lower value",1.03
same,normalized growth,"locus YCR088W, strain abp1, stronger effect = lower value",1.02
same,normalized growth,"locus YDL005C, strain med2, stronger effect = lower value",1.01
same,normalized growth,"locus YDL035C, strain GPR1, stronger effect = lower value",1.02
same,normalized growth,"locus YDL040C, strain nat1, stronger effect = lower value",1
same,normalized growth,"locus YDL074C, strain BRE1, stronger effect = lower value",0.901
same,normalized growth,"locus YDL101C, strain DUN1, stronger effect = lower value",0.948
same,normalized growth,"locus YDL185W, strain tfp1, stronger effect = lower value",0.918
same,normalized growth,"locus YDL192W, strain arf1, stronger effect = lower value",0.942
same,normalized growth,"locus YDR001C, strain nth1, stronger effect = lower value",1.01
same,normalized growth,"locus YDR069C, strain doa4, stronger effect = lower value",1.02
same,normalized growth,"locus YDR101C, strain arx1, stronger effect = lower value",0.961
same,normalized growth,"locus YDR137W, strain rgp1, stronger effect = lower value",1.03
same,normalized growth,"locus YDR159W, strain sac3, stronger effect = lower value",0.996
same,normalized growth,"locus YDR162C, strain NBP2, stronger effect = lower value",0.961
same,normalized growth,"locus YDR195W, strain ref2",0.973
same,normalized growth,"locus YDR297W, strain sur2, stronger effect = lower value",1.05
same,normalized growth,"locus YDR318W, strain mcm21, stronger effect = lower value",0.962
same,normalized growth,"locus YDR334W, strain swr1, stronger effect = lower value",1.01
same,normalized growth,"locus YDR335W, strain msn5, stronger effect = lower value",1.04
same,normalized growth,"locus YDR388W, stronger effect = lower value",0.963
same,normalized growth,"locus YDR392W, strain spt3, stronger effect = lower value",1.04
same,normalized growth,"locus YDR502C, strain sam2, stronger effect = lower value",0.973
same,normalized growth,"locus YEL003W, strain gim4, stronger effect = lower value",1.03
same,normalized growth,"locus YEL037C, strain rad23, stronger effect = lower value",1.02
same,normalized growth,"locus YEL061C, strain CIN8 (second series), stronger effect = lower value",1.01
same,normalized growth,"locus YEL061C, strain CIN8, stronger effect = lower value",0.979
same,normalized growth,"locus YER015W, strain faa2, stronger effect = lower value",0.998
same,normalized growth,"locus YER016W, strain bim1, stronger effect = lower value",1.03
same,normalized growth,"locus YER110C, stronger effect = lower value",0.93
same,normalized growth,"locus YER111C, strain swi4, stronger effect = lower value",1.02
same,normalized growth,"locus YER155C, strain BEM2 (second series), stronger effect = lower value",1.02
same,normalized growth,"locus YER155C, strain BEM2, stronger effect = lower value",1
same,normalized growth,"locus YER167W, strain BCK2, stronger effect = lower value",1.01
same,normalized growth,"locus YFR010W, strain ubp6, stronger effect = lower value",0.996
same,normalized growth,"locus YGL078C, strain dbp3, stronger effect = lower value",0.987
same,normalized growth,"locus YGL086W, strain mad1, stronger effect = lower value",0.954
same,normalized growth,"locus YGL167C, strain pmr1, stronger effect = lower value",1.05
same,normalized growth,"locus YGL173C, strain kem1, stronger effect = lower value",1.01
same,normalized growth,"locus YGL227W, strain vid30, stronger effect = lower value",1.02
same,normalized growth,"locus YGL240W, strain doc1, stronger effect = lower value",1.05
same,normalized growth,"locus YGL248W, strain PDE1, stronger effect = lower value",0.95
same,normalized growth,"locus YGL253W, strain hxk2, stronger effect = lower value",1.03
same,normalized growth,"locus YGR078C, strain PAC10, stronger effect = lower value",0.935
same,normalized growth,"locus YGR135W, strain pre9, stronger effect = lower value",0.934
same,normalized growth,"locus YGR252W, strain gcn5, stronger effect = lower value",0.861
same,normalized growth,"locus YHR013C, strain ard1, stronger effect = lower value",1.09
same,normalized growth,"locus YHR027C, strain rpn1, stronger effect = lower value",1
same,normalized growth,"locus YHR030C, strain SLT2, stronger effect = lower value",0.979 and 1
same,normalized growth,"locus YHR079C, strain IRE1 (second series), stronger effect = lower value",0.952
same,normalized growth,"locus YHR079C, strain IRE1, stronger effect = lower value",0.994
same,normalized growth,"locus YHR094C, strain hxt1, stronger effect = lower value",0.981
same,normalized growth,"locus YHR129C, strain ARP1, stronger effect = lower value",0.969
same,normalized growth,"locus YHR142W, strain chs7, stronger effect = lower value",1.07
same,normalized growth,"locus YHR200W, strain rpn10, stronger effect = lower value",0.948
same,normalized growth,"locus YIL066C, strain RNR3, stronger effect = lower value",1
same,normalized growth,"locus YIL073C, strain SPO22, stronger effect = lower value",0.907
same,normalized growth,"locus YIL125W, strain kgd1, stronger effect = lower value",0.981
same,normalized growth,"locus YIR030C, strain dcg1, stronger effect = lower value",0.962
same,normalized growth,"locus YJL092W, strain hpr5, stronger effect = lower value",1.03
same,normalized growth,"locus YJL095W, strain BCK1 (second series), stronger effect = lower value",1.05
same,normalized growth,"locus YJL095W, strain BCK1, stronger effect = lower value",0.833 and 0.987
same,normalized growth,"locus YJL115W, strain asf1, stronger effect = lower value",1.01
same,normalized growth,"locus YJL129C, strain trk1, stronger effect = lower value",0.999
same,normalized growth,"locus YJL134W, strain LCB3, stronger effect = lower value",0.986
same,normalized growth,"locus YJL154C, strain vps35, stronger effect = lower value",1.02
same,normalized growth,"locus YJL164C, strain tpk1, stronger effect = lower value",1.09 [resistant] (active)
same,normalized growth,"locus YJL166W, strain qcr8, stronger effect = lower value",1.01
same,normalized growth,"locus YJL168C, strain set2, stronger effect = lower value",0.955
same,normalized growth,"locus YJL187C, strain SWE1 (second series), stronger effect = lower value",0.933
same,normalized growth,"locus YJL187C, strain SWE1, stronger effect = lower value",1.03
same,normalized growth,"locus YJR043C, strain POL32, stronger effect = lower value",1.01
same,normalized growth,"locus YJR066W, strain TOR1, stronger effect = lower value",0.985
same,normalized growth,"locus YKL009W, strain mrt4, stronger effect = lower value",0.967
same,normalized growth,"locus YKL068W, stronger effect = lower value",0.99
same,normalized growth,"locus YKL085W, strain MDH1 (second series), stronger effect = lower value",0.975
same,normalized growth,"locus YKL085W, strain MDH1, stronger effect = lower value",0.975
same,normalized growth,"locus YKL160W, strain elf1, stronger effect = lower value",1.05
same,normalized growth,"locus YKL190W, strain CNB1, stronger effect = lower value",0.977
same,normalized growth,"locus YKR001C, strain vps1, stronger effect = lower value",0.89 (active)
same,normalized growth,"locus YKR026C, strain gcn3, stronger effect = lower value",1.02
same,normalized growth,"locus YKR091W, strain srl3, stronger effect = lower value",1.03
same,normalized growth,"locus YLL001W, strain dnm1, stronger effect = lower value",1.03
same,normalized growth,"locus YLL026W, stronger effect = lower value",1.03
same,normalized growth,"locus YLL041C, strain sdh2, stronger effect = lower value",1.02
same,normalized growth,"locus YLR027C, strain aat2, stronger effect = lower value",1.04
same,normalized growth,"locus YLR039C, strain RIC1, stronger effect = lower value",0.985
same,normalized growth,"locus YLR058C, strain SHM2, stronger effect = lower value",0.969
same,normalized growth,"locus YLR102C, strain apc9, stronger effect = lower value",0.972
same,normalized growth,"locus YLR113W, strain HOG1, stronger effect = lower value",0.961
same,normalized growth,"locus YLR221C, strain rsa3, stronger effect = lower value",1.07
same,normalized growth,"locus YLR258W, strain gsy2, stronger effect = lower value",1.07
same,normalized growth,"locus YLR262C, strain YPT6 (second series), stronger effect = lower value",1.04
same,normalized growth,"locus YLR262C, strain YPT6, stronger effect = lower value",1.02
same,normalized growth,"locus YLR268W, strain sec22, stronger effect = lower value",0.95
same,normalized growth,"locus YLR320W, strain mms22, stronger effect = lower value",0.999
same,normalized growth,"locus YLR330W, strain CHS5, stronger effect = lower value",0.957
same,normalized growth,"locus YLR342W, strain FKS1 (second series), stronger effect = lower value",1.08
same,normalized growth,"locus YLR342W, strain FKS1, stronger effect = lower value",1.02
same,normalized growth,"locus YLR357W, strain rsc2, stronger effect = lower value",1.05
same,normalized growth,"locus YLR370C, strain arc18, stronger effect = lower value",1.03
same,normalized growth,"locus YLR371W, strain rom2, stronger effect = lower value",0.939
same,normalized growth,"locus YLR384C, strain iki3, stronger effect = lower value",1.01
same,normalized growth,"locus YLR418C, strain cdc73, stronger effect = lower value",0.872
same,normalized growth,"locus YML016C, strain PPZ1, stronger effect = lower value",0.981
same,normalized growth,"locus YML032C, strain rad52, stronger effect = lower value",0.97
same,normalized growth,"locus YML120C, strain ndi1, stronger effect = lower value",1.03
same,normalized growth,"locus YML124C, strain tub3, stronger effect = lower value",0.967
same,normalized growth,"locus YMR058W, strain fet3, stronger effect = lower value",1.01
same,normalized growth,"locus YMR078C, strain ctf18, stronger effect = lower value",0.942
same,normalized growth,"locus YMR125W, strain sto1, stronger effect = lower value",1.03
same,normalized growth,"locus YMR129W, stronger effect = lower value",1.02
same,normalized growth,"locus YMR205C, strain PFK2, stronger effect = lower value",1.01
same,normalized growth,"locus YMR223W, strain ubp8, stronger effect = lower value",0.934
same,normalized growth,"locus YMR231W, strain pep5, stronger effect = lower value",1.02
same,normalized growth,"locus YMR307W, strain GAS1, stronger effect = lower value",0.984
same,normalized growth,"locus YNL067W, strain RPL9B, stronger effect = lower value",0.928
same,normalized growth,"locus YNL071W, strain lat1, stronger effect = lower value",1.01
same,normalized growth,"locus YNL128W, strain TEP1, stronger effect = lower value",0.909
same,normalized growth,"locus YNL153C, strain GIM3, stronger effect = lower value",0.938
same,normalized growth,"locus YNL183C, strain NPR1, stronger effect = lower value",0.932
same,normalized growth,"locus YNL209W, strain ssb2, stronger effect = lower value",1.01
same,normalized growth,"locus YNL233W, strain BNI4, stronger effect = lower value",0.889
same,normalized growth,"locus YNL248C, strain rpa49, stronger effect = lower value",1.06
same,normalized growth,"locus YNL250W, strain rad50, stronger effect = lower value",0.964
same,normalized growth,"locus YNL271C, strain bni1, stronger effect = lower value",0.955
same,normalized growth,"locus YNL298W, strain CLA4, stronger effect = lower value",0.979
same,normalized growth,"locus YNL307C, strain MCK1, stronger effect = lower value",0.963
same,normalized growth,"locus YNL322C, strain KRE1 (second series), stronger effect = lower value",1.04
same,normalized growth,"locus YNR049C, strain mso1, stronger effect = lower value",1.02
same,normalized growth,"locus YNR052C, strain pop2, stronger effect = lower value",0.908 (active)
same,normalized growth,"locus YOL006C, strain TOP1, stronger effect = lower value",0.696
same,normalized growth,"locus YOL012C, strain htz1",0.364
same,normalized growth,"locus YOL147C, strain pex11, stronger effect = lower value",0.972
same,normalized growth,"locus YOR001W, strain rrp6, stronger effect = lower value",1.03
same,normalized growth,"locus YOR061W, strain CKA2, stronger effect = lower value",0.987
same,normalized growth,"locus YOR069W, strain VPS5, stronger effect = lower value",0.986
same,normalized growth,"locus YOR070C, strain gyp1, stronger effect = lower value",1.01
same,normalized growth,"locus YOR080W, strain dia2, stronger effect = lower value",1.05
same,normalized growth,"locus YOR083W, strain WHI5, stronger effect = lower value",1.05
same,normalized growth,"locus YOR106W, strain vam3, stronger effect = lower value",1.03
same,normalized growth,"locus YOR136W, strain idh2, stronger effect = lower value",0.977
same,normalized growth,"locus YOR144C, strain elg1, stronger effect = lower value",0.984
same,normalized growth,"locus YOR184W, strain ser1, stronger effect = lower value",0.989
same,normalized growth,"locus YOR231W, strain MKK1, stronger effect = lower value",1
same,normalized growth,"locus YOR265W, strain rbl2, stronger effect = lower value",1.01
same,normalized growth,"locus YOR270C, strain vph1, stronger effect = lower value",1.07
same,normalized growth,"locus YOR290C, strain snf2, stronger effect = lower value",1.06
same,normalized growth,"locus YOR316C, strain cot1, stronger effect = lower value",0.972
same,normalized growth,"locus YPL051W, strain arl3, stronger effect = lower value",1.02
same,normalized growth,"locus YPL078C, strain atp4, stronger effect = lower value",1.02
same,normalized growth,"locus YPL106C, strain sse1, stronger effect = lower value",1.05
same,normalized growth,"locus YPL240C, strain hsp82, stronger effect = lower value",1.02
same,normalized growth,"locus YPL256C, strain CLN2, stronger effect = lower value",0.99
same,normalized growth,"locus YPR119W, strain clb2, stronger effect = lower value",0.951
same,normalized growth,"locus YPR141C, strain kar3, stronger effect = lower value",0.957
same,normalized growth,"locus YPR163C, strain tif3, stronger effect = lower value",0.962
same,normalized growth,"locus YPR167C, strain met16, stronger effect = lower value",0.975
same,normalized growth,"strain wtn01, stronger effect = lower value",0.953
